We go through 78 compounds from PubChem BioAssay AID602393 (Broad Institute, 2012).

The campaign covered roughly 350,000 compounds. About 7,000 (2%) were called active. Rule as the data show it: active = activation above about 40%; inconclusive = no clear call, values can overlap the other calls; inactive = below that. For the sample, actives were picked, then their nearest neighbours and some compounds at random.

The experiment can be described thus: raisers of Bmi1 knock-in reporter signal – mouse ES cells, Bmi1 luciferase knock-in, single point, esBAF inhibitor project, primary screen (AID 602393).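 Also: 0% = median of the plate's neutral control wells and 100% = double that signal; a rise in the Bmi1 reporter signal indicates esBAF inhibition.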 The note with it: 24 h, at 12.5 µM, hits give high values, 100% = twice the neutral-well signal.
Turning to `CC1CCN(C2=NC(=O)/C(=C/c3ccc(O)cc3)S2)CC1`, the reporter increase was 24.8% (inactive). The result for `COc1ccc(C(=O)CCc2ccccc2O)c(OC)c1` reads 92.4% (active); that for `CC(C)n1c(COc2ccccc2)nc2ccccc21`, -1.17% (inactive). With `CCCC(=O)Nc1ccc2c(c1)C(=O)N(C)[C@@H]1CC[C@H](CC(=O)Nc3cn(C)nc3C)O[C@H]1CO2`, the reporter increase was -3.47% (inactive). In the case of `CC(C)c1c(C(=O)N/N=C/c2ccc(-c3ccccc3)cc2)nnn1-c1nonc1N`, the reporter increase is -2.09% (inactive).

Regarding `Cc1cccnc1CC(C)NC(=O)c1cc(COc2cncc(Cl)c2)on1` (stereo not drawn), the reporter increase was 9.52% (inactive). The result for `COc1ccc(C(=O)COC(=O)C(O)c2ccccc2)c(OC)c1` (stereo not drawn) reads 67.1% (active). For the compound `CCC(C(=O)OC)n1cnc2c(oc3ccccc32)c1=O` (stereo not drawn), the reporter increase was 2.51% (inactive). Under `CN(C)C(=O)c1cccc(-c2ccc3c(c2)[C@H]2[C@H](CCN2C(=O)c2cccnc2)[C@H](CO)N3)c1` stands -0.408% (inactive). With `CCOc1ccc2c(c1)C(c1ccc(C)cc1)=NNC(c1ccc(C)cc1)=N2`, the reporter increase is 67.3% (active). As for `C[C@@H]1CCCCO[C@@H](CN(C)S(=O)(=O)c2cn(C)cn2)[C@@H](C)CN([C@H](C)CO)C(=O)c2cc(NC(=O)c3ccncc3)ccc2O1`, the reporter increase was 2.55% (inactive). For `C[C@@H]1CCCCO[C@H](CN(C)S(=O)(=O)c2cn(C)cn2)[C@H](C)CN([C@H](C)CO)C(=O)c2cc(N(C)C)ccc2O1`, the reporter increase is -3.59% (inactive). For the compound `C[C@@H]1CCCCO[C@@H](CN(C)C(=O)NC2CCCCC2)[C@H](C)CN([C@H](C)CO)C(=O)c2cc(NC(=O)c3ccccc3)ccc2O1`, the reporter increase was 8.88% (inactive). Under `Nc1ncc(-c2cc3ccccc3oc2=O)s1` stands 47.3% (active); under `C[C@H](CO)N1C[C@H](C)[C@H](CN(C)Cc2ccc(C(F)(F)F)cc2)Oc2c(NC(=O)C3CCOCC3)cccc2C1=O`, -0.743% (inactive); under `CC(=O)N(C)C[C@@H]1Oc2ncc(-c3ccccc3F)cc2C(=O)N([C@H](C)CO)C[C@@H]1C`, -1.47% (inactive). On to `COC(=O)c1c(C)[nH]c(C(=O)NCCc2ccc(S(N)(=O)=O)cc2)c1C`, for which the reporter increase is -4.52% (inactive).

Regarding `O=C(CC1CC1)N1CC[C@@H]2[C@@H](CO)Nc3ccc(-c4ccccc4)cc3[C@@H]21`, the reporter increase was -5.1% (inactive).

Regarding `CC(=O)c1c(C)[nH]c(C(=O)COC(=O)c2cccs2)c1C`, the reporter increase was 48.6% (active). `CC(C)c1ccc(NC(=O)Cn2ncc3ccccc32)cc1`: the reporter increase is 61.7% (active).

For `O=C(Cn1nnc(-c2ccccc2)n1)NC(=O)NC1CCCC1`, the reporter increase is -2.48% (inactive). Regarding `CCCNC(=O)N1[C@H](CO)[C@H]2c3ccccc3N(C(=O)Nc3cccc(Cl)c3)C[C@H]21`, the reporter increase was -0.3% (inactive).

Take `CN1CCN(C(=O)C[C@H]2C[C@H]3c4cc(NC(=O)C5CCC5)ccc4O[C@H]3[C@H](CO)O2)CC1`: the reporter increase is 1.39% (inactive). As for `Cc1nc(-c2ccccc2)sc1-c1nnc(C2CC2)o1`, the reporter increase was 76.8% (active). Turning to `Cc1cc(NC(=O)COn2nnc3ccccc32)no1`, the reporter increase is -6.87% (inactive). Under `COc1ccc(C(=O)CCC(=O)Nc2cccnc2)c(OC)c1` stands -1.7% (inactive); under `COc1cccc(OCc2cc(C(=O)N3CCN(C(=O)c4ccco4)CC3)no2)c1`, 70.2% (active). Consider `COc1ccccc1/C=C/C(=O)NC1CC2CCC1C2` (stereo not drawn), for which the reporter increase was 28.1% (inactive). Consider `COCC1CCN(C(=O)CCc2nnc(C3(c4ccc(Cl)cc4)CCC3)o2)C1` (stereo not drawn), for which the reporter increase was 52% (active). With `O=C1C(=O)N(c2ccccc2)C(c2ccccc2)C1c1ccccc1` (stereo not drawn), the reporter increase was -0.185% (inactive). For `CN(c1ccc(O)cc1)c1nc(-c2cccnc2)cs1`, the reporter increase was 33.5% (inactive). For the compound `COc1ccccc1C(=O)NC(=S)Nc1ccc(N2CCOCC2)cc1`, the reporter increase is 25.5% (inactive).

With `COC(=O)C[C@@H]1CC[C@@H]2[C@@H](COc3ccc(NC(=O)C4CCOCC4)cc3C(=O)N2C)O1`, the reporter increase is 1.18% (inactive). On to `COc1cccc(/C=N\Nc2nncc(-c3ccccc3)n2)c1`, for which the reporter increase was 4.67% (inactive).

Regarding `Cc1ccc(S(=O)(=O)c2c(COC(=O)c3cccc(Cl)c3)c(-c3ccccc3)nn2C)cc1`, the reporter increase was 12.1% (inactive). As to `COc1ccc(S(=O)(=O)N(C)C[C@@H]2OCCCC[C@@H](C)Oc3ccc(N(C)C)cc3C(=O)N([C@@H](C)CO)C[C@@H]2C)cc1`, the reporter increase is -1.73% (inactive). Under `O=C(Nc1ccccc1C(=O)Nc1ccncc1)c1ccc([N+](=O)[O-])cc1` stands -2.66% (inactive).

With `CC(=O)N1CCN(CC(=O)Nc2ccc(C)c(F)c2)CC1`, the reporter increase was -6.19% (inactive). Take `Cc1ccc(NC(=O)CN2CCc3ccccc3C2)cc1C`: the reporter increase was 8.63% (inactive). Take `C[C@H]1CN([C@@H](C)CO)C(=O)c2cc(C3=CCCC3)cnc2O[C@H]1CN(C)C(=O)Nc1ccc(F)cc1`: the reporter increase was -1.8% (inactive). As to `C[C@H]1CN([C@@H](C)CO)S(=O)(=O)c2ccc(-c3cncnc3)cc2O[C@H]1CN(C)Cc1ccncc1`, the reporter increase was 0.176% (inactive).

Take `COc1ccc(C(=O)Nc2cc(C)c(NC(=O)c3ccccc3OC)cn2)cc1`: the reporter increase was 34.2% (inactive). Take `COc1ccc2c(CC(=O)Nc3nnc(C4CC4)s3)coc2c1`: the reporter increase is 4.79% (inactive).

For the compound `COc1ccc(NC(=O)N(C)C[C@@H]2Oc3ccc(NC(=O)CCN4CCOCC4)cc3C(=O)N([C@@H](C)CO)C[C@H]2C)cc1`, the reporter increase is 2.67% (inactive). For `Cc1noc(C)c1S(=O)(=O)Nc1ccc2c(c1)C(=O)N([C@@H](C)CO)C[C@@H](C)[C@@H](CN(C)Cc1ccccc1)OCCCC[C@H](C)O2`, the reporter increase is -1.71% (inactive).

As for `O=C(CSCc1ccc(Cl)cc1)N1CCCCC1`, the reporter increase is 47.9% (active).

Regarding `CO[C@@H](CN(C)S(=O)(=O)c1ccc(F)cc1)[C@H](C)CN(C(=O)Nc1ccccc1F)[C@@H](C)CO`, the reporter increase is 7.4% (inactive). With `C[C@@H]1CCCCO[C@@H](CN(C)C(=O)NC2CCCCC2)[C@H](C)CN([C@@H](C)CO)C(=O)c2cc(NC(=O)Nc3ccc(F)cc3)ccc2O1`, the reporter increase was 3.77% (inactive).

For `COc1ccc(NC(=O)Nc2ccc3c(c2)[C@@H]2C[C@H](CC(=O)N[C@@H](C)c4ccccc4)O[C@@H](CO)[C@@H]2O3)cc1`, the reporter increase is -1.34% (inactive).

Consider `CN(C)C(=O)c1cccc(-c2ccc3c(c2)[C@H]2[C@H](CCN2C(=O)Cc2ccccc2)[C@H](CO)N3)c1`, for which the reporter increase is 11% (inactive). Turning to `CC1CN(Cc2ccccc2)C(=S)NC1=O` (stereo not drawn), the reporter increase was 2.98% (inactive).

For `C[C@H](CO)N1C[C@H](C)[C@H](CN(C)S(=O)(=O)c2ccccc2)Oc2ccc(NC(=O)Cn3cnnn3)cc2C1=O`, the reporter increase is 2.23% (inactive).

As to `COCC1CCN(C(=O)C2CCC(=O)N(CC3CCCCC3)C2)CC1` (stereo not drawn), the reporter increase is -0.459% (inactive). On to `CCOc1cc2ccccc2cc1C(=O)Nc1ccccn1`, for which the reporter increase was 18.4% (inactive). Take `Cc1nn2c(=O)cc(COC(=O)c3ccc(NC(=O)C(C)(C)C)cc3)nc2s1`: the reporter increase is 2.43% (inactive).

As for `CC(=O)Nc1ccc(S(=O)(=O)Nc2ccc(N3CCOCC3)c(F)c2)cc1`, the reporter increase was 0.869% (inactive). Consider `COc1ccc(S(=O)(=O)N2CC[C@@H]3[C@@H](CO)Nc4ccc(C#Cc5cccnc5)cc4[C@@H]32)cc1`, for which the reporter increase is 7.74% (inactive).

For the compound `COc1ccc(C(C)(O)c2nc(-c3ccc(C)c(C)c3)cs2)cc1` (stereo not drawn), the reporter increase was -1.35% (inactive). Take `Cc1ccc(Nc2ncnc3c2cnn3C)c(C)c1`: the reporter increase was -6% (inactive). Regarding `C/C(=N\Nc1nc2ccccc2[nH]1)c1cccs1`, the reporter increase was 67.6% (inactive).

On to `N#Cc1ccc(C2N=C(c3ccccc3)NO2)cc1` (stereo not drawn), for which the reporter increase was 65.2% (active).

`CCCNC(=O)C[C@H]1C[C@@H]2c3cc(NC(=O)c4ccc5c(c4)OCO5)ccc3O[C@@H]2[C@@H](CO)O1`: the reporter increase was 0.264% (inactive). In the case of `C/C=C/c1ccc([C@@H]2[C@H](CO)N(C(C)=O)[C@H]2CN(CC)C(=O)CN(C)C)cc1`, the reporter increase is -4.39% (inactive). Under `CCOC(=O)c1c(C)nc(-c2ccccc2)nc1NC(=O)C(C)C` stands 42.3% (active); under `COc1ccc(NC(=O)N(C)C[C@@H]2Oc3ccc(NC(=O)Cn4cnnn4)cc3C(=O)N([C@H](C)CO)C[C@@H]2C)cc1`, 1.18% (inactive). For `CCC(=O)N1[C@H](C(=O)NCc2ccc(F)cc2)[C@@H](CO)[C@@H]2Cn3c(ccc(C4=CCCCC4)c3=O)[C@@H]21`, the reporter increase is -5.62% (inactive). The result for `Cc1ccc(S(=O)(=O)Nc2ccc3c(c2)C(=O)N([C@@H](C)CO)C[C@H](C)[C@@H](CN(C)C(=O)Cc2ccccc2)OCCCC[C@H](C)O3)cc1` reads 0.836% (inactive); that for `Nc1scc(-c2ccncc2)c1Cl`, 47.9% (active); that for `C[C@@H]1CCCCO[C@H](CN(C)S(=O)(=O)c2cccs2)[C@H](C)CN([C@@H](C)CO)C(=O)c2cc(NC(=O)Nc3ccc4c(c3)OCO4)ccc2O1`, 3.42% (inactive). Under `COc1ccc(S(=O)(=O)Nc2ccc3c(c2)CC(=O)N([C@H](C)CO)C[C@H](C)[C@@H](CN(C)C)O3)cc1` stands -3.65% (inactive); under `Cc1ccccc1C(=O)Nc1ccccc1Sc1ccccc1`, -8.84% (inactive).

Take `COc1cccc(/C(C)=N/Nc2ncc(Cl)cc2Cl)c1`: the reporter increase was 54% (active). Take `CCCc1cn(CC[C@@H]2CC[C@@H](NC(=O)C3CC3)[C@H](CO)O2)nn1`: the reporter increase was 1.12% (inactive). For `Cc1ccc(S(=O)(=O)Nc2cccc3c2O[C@@H](CN(C)C(=O)Nc2ccccc2)[C@H](C)CN([C@@H](C)CO)C3=O)cc1`, the reporter increase is -4.19% (inactive). The result for `COc1ccccc1-c1cnc2c(c1)C(=O)N([C@H](C)CO)C[C@H](C)[C@@H](CN(C)C(=O)CC1CC1)O2` reads -6.49% (inactive).

In the case of `CN1/C(=C\C(=O)c2cccnc2Cl)C(C)(C)c2ccccc21`, the reporter increase was 48.4% (active). As to `COc1ccc(/C=C2\CCc3ccccc3C2=O)c(OC)c1OC`, the reporter increase was 35.7% (active). On to `CCN(CC(=O)NCCc1ccccc1)S(=O)(=O)c1ccc(C)cc1`, for which the reporter increase was -2.78% (inactive).
